Screening results (PubChem BioAssay)
Sampled rows, rich in hits. Any-hit rate of the full collection: about 7.3%.
Tau fibril FP = qHTS for Inhibitors of Tau Fibril Formation, Fluorescence Polarization. Microtubule-associated protein tau (Homo sapiens), P10636. K18 P301L tau heparin fibrillization, Alexa594 FP, 6 h. Potency, µM (titrated, usually from 57.7 µM), most hits filed as inhibitors. 280,000 compounds, 0.39% hits; also: nearly all actives have a fitted effect of over 55% in size
Target sequence (P10636 561-689 P618L limits assumed): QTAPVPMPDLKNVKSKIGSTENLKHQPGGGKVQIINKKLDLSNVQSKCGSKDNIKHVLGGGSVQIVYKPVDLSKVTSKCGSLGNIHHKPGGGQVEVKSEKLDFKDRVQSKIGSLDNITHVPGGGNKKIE
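K18 P301L tau (15 uM unlabeled/0.24 uM Alexa 594-labeled, final) + compound + heparin 20 uM final; 100 mM NaOAc pH 7; 6 hr 37 C; ThT 30 uM final added, 1 hr RT; FP ex 555/em 632 nm.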
Tau fluor cs = Counterscreen qHTS for Inhibitors of Tau Fibril Formation, Fluorescence Polarization. tau K18 P301L Alexa594 fluorescence, heparin fibrillization. Potency, µM (series often up to 57.7 µM). 280,000 compounds, 0.93% hits. AID 1463, 2008; also: nearly all actives have a fitted effect of over 55% in size
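Human K18 P301L tau (15 uM unlabeled plus 0.24 uM Alexa 594-labeled, final) in 100 mM sodium acetate pH 7 was mixed with compound and 20 uM heparin and incubated 6 hr at 37 C.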
Tau ThT inhib = qHTS for Inhibitors of Tau Fibril Formation, Thioflavin T Binding | Microtubule-associated protein tau (Homo sapiens), P10636 | recombinant tau K18 P301L (four-repeat tau fragment), heparin-induced fibrillization, ThT fluorescence | Potency, µM (top dose mostly 57.4 µM), hits mostly inhibitors | 270,000 compounds, 2.1% hits; also: nearly all actives have a fitted effect of over 55% in size
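In this qHTS, human K18 P301L tau is incubated with compound and heparin for 6 hr at 37 C, and Thioflavin T fluorescence then reports fibril load.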
VP16 counter = VP16 counterscreen qHTS for inhibitors of ROR gamma transcriptional activity; Drosophila S2 Gal4-VP16 UAS-luciferase, luminescence, 20 h; Potency, µM (top dose mostly 53.6 µM), most hits filed as inhibitors; 310,000 compounds, 3.5% hits; AID 2546, 2010;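 also: Gal4-VP16 expression switched on by copper sulfate through the metallothionein promoter; nearly all actives have a fitted effect of over 50% in size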
RORg inh = qHTS for inhibitors of ROR gamma transcriptional activity. Drosophila S2 Gal4-RORgamma UAS-luciferase reporter, 20 h. Potency, µM (top dose mostly 53.6 µM), actives largely listed as inhibitors. 310,000 compounds, 5.4% hits. Nuclear receptor ROR-gamma (Mus musculus), P51450; also: nearly all actives have a fitted effect of over 60% in size
Target sequence (P51450 whole entry, looked up, the tested form may be a part): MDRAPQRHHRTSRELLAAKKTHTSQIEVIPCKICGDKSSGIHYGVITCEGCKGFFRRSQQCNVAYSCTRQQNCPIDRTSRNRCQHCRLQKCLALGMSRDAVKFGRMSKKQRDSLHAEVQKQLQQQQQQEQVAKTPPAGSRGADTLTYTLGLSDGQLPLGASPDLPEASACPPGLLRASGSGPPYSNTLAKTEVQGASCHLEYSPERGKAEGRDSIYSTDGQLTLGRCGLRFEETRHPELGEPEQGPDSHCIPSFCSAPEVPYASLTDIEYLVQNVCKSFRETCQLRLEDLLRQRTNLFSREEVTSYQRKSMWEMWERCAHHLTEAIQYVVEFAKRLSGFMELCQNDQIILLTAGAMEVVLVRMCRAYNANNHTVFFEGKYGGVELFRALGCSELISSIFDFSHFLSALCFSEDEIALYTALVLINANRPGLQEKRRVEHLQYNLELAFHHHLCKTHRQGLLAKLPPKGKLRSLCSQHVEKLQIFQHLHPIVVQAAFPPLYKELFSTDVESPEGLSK
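Luciferase reporter read in Schneider cells carrying Gal4-RORγ (mouse) and UAS-Photinus luciferase; cells given compound 1 h before 700 uM copper sulfate induction, then incubated 20 h at ambient temperature.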
Hits are given with their value; i = inactive; ? = inconclusive; nt = no result given; [ ] = remark or other dose. Calls follow the shape of the dose curve; as a rule, active = well fitted curve in the direction sought with a large enough effect; inconclusive = small, poorly fitted or top-dose-only effect, or another doubt; inactive = no such curve, though single readings can be large; an effect the other way counts as inactive or inconclusive.

SMILES | Tau fibril FP | Tau fluor cs | Tau ThT inhib | VP16 counter | RORg inh
C=CCNC(=S)N/N=C/c1ccc(C(C)(C)C)cc1 | i | i | i | 0.56µM | 0.28µM
CO[C@@H]1[C@@H]2OP(=O)(O)OC[C@H]2O[C@H]1n1c(Sc2ccc(Cl)cc2)nc2c(N)ncnc21 | i | i | i | i | i
CC12CCC(=O)N1C(C(=O)Nc1nc3c(F)cc(F)cc3s1)CS2 (centres undefined) | nt | nt | nt | 3.55µM | i
CC(C)(C)c1ccc(-c2nc(NC(=O)CSc3ncnc4sc5c(c34)CCCC5)ns2)cc1 | i | i | i | nt | nt
Fc1ccc(Br)cc1C1C=C(c2ccc(Br)cc2)Nc2nnnn21 (centres undefined) | i | i | i | nt | nt
COc1ccccc1C/C(N)=N/OC(=O)c1ccc2c(c1)OCO2 | i | i | i | ? | 0.89µM
O=C(N[C@@H](Cc1ccccc1)C(=O)OCc1ccccc1)c1nc[nH]c1C(=O)N1CCN(c2ccccc2)CC1 | i | ? | i | ? | 10µM
CCN(CC)C(=O)c1sc(NC(=O)Cc2ccc(OC)cc2)c(C#N)c1C | i | i | i | i | i
COc1ccc(CC(=O)c2c(O)cc(O)cc2O)cc1OC | i | ? | i | i | i
CC(=O)Nc1ccc(S(=O)(=O)NC2=C(N3CCN(Cc4ccccc4)CC3)C(=O)c3ccccc3C2=O)cc1 | i | 14µM[quencher] | 16µM | i | ?
Cc1ccc(C2(C)NC(=O)N(CC(=O)NC(=O)NC(C)C)C2=O)cc1 (centres undefined) | nt | nt | nt | i | i
COc1ccc(/C=C/C(=O)NC(=S)Nc2ccc(C(=O)O)cc2)cc1 | i | i | ? | i | i
CCN(CC)S(=O)(=O)c1ccc(C(=O)OCC(=O)Nc2ccc(-c3nc4ccc(C)cc4s3)cc2)cc1 | i | i | i | ? | 0.398µM
FC(F)Oc1ccc(NC(=S)NC23CC4CC(CC(C4)C2)C3)cc1 | nt | nt | nt | 7.1µM | 0.79µM
COc1ccccc1NS(=O)(=O)c1cc(NC(=O)c2ccc(=O)[nH]c2)ccc1N1CCOCC1 | i | i | i | i | i
COc1ccc(CCNC(=S)Nc2ccccc2)cc1 | i | i | i | 7.08µM | 2µM
Cc1ccc(N2C(=O)CSC23C(=O)N(CC(=O)NCc2ccccc2)c2ccccc23)cc1C (centres undefined) | i | i | i | nt | nt
CCN(c1ccc(C)cc1)S(=O)(=O)c1nnc(NC(=O)c2cccs2)s1 | i | i | i | nt | nt
COc1ccc(C(=O)NCc2nnc(SCC(=O)Nc3nc4ccccc4s3)o2)cc1 | i | i | i | 11.2µM | 11.2µM
CCCCN1CNC(=S)N(c2cc(C)ccc2C)C1 | i | i | i | 10µM | 14.1µM
CC1CCCC(C)N1CC(O)COCc1ccccc1 (centres undefined) | nt | nt | nt | i | i
FC1(F)C(F)(F)C(F)(F)C2(F)C(F)(F)C(F)(F)C(F)(F)C(F)(F)C2(F)C1(F)F (centres undefined) | nt | nt | nt | i | i
O=C(NCc1ccc(F)cc1)c1ccccc1OCc1ccccc1 | i | i | ? | i | i
Clc1ccccc1COc1ccccc1-c1nnco1 | i | i | i | ? | 11µM
Oc1ccccc1-c1cc(-c2ccccc2)no1 | i | i | i | i | i
SMILES | Tau fibril FP | Tau fluor cs | Tau ThT inhib | VP16 counter | RORg inh
Cc1c(CNC(C)CCc2ccccc2)c(C(=O)O)c(C)n1Cc1ccc(F)cc1 (centres undefined) | i | i | i | nt | nt
COc1ccc(CCNC(=S)Nc2ccc(OC)cc2)cc1 | i | i | i | 10µM | 3.55µM
CC1(C)OC(c2ccccc2)=C/C(=C\C=N\NC(=O)c2ccncc2)O1 | ? | ? | 11µM | 0.56µM | 0.4µM
CC(C)Cn1c(=S)[nH]c2cc(Cl)ccc21 | i | i | i | ? | 1.6µM
O=S(=O)(O)c1cc(I)c(O)c2ncccc12 | nt | nt | nt | i | ?
COc1cc(CN2CCc3ccccc3C2)ccc1O | i | i | ? | 3.55µM | 5.62µM
C=CCOC(=O)N[C@@H](c1cccs1)C(C(C)=O)C(C)=O | i | i | i | i | i
C/C=C/c1ccc(O)c(OC)c1 | nt | nt | nt | i | i[10 µM]
CCC1CSC(Nc2ccc(C(=O)/C=C/c3cccc(C)c3)cc2)=N1 (centres undefined) | i | i | ? | ? | i[10 µM]
CN(C)C(=S)NC(=O)c1cccc(Cl)c1 | i | i | i | 2µM | 0.56µM
Oc1ccc(C=Nc2ccc(N3CCOCC3)cc2)c(O)c1 | ? | ? | 16µM | i | i
CC(C(=O)O)N1C(=O)/C(=C/c2cccn2C)SC1=S (centres undefined) | i | i | 17.8µM | i | i
CCC(=O)Nc1nc(CC(=O)Nc2ccccc2)cs1 | i | i | i | i | i
COC(=O)/C=C1\S/C(=N\N=C\CC(=O)OC)NC1=O | i | i | 7.1µM | i | i
Cc1ccc(NC(=S)NC(C)CCc2ccccc2)cc1C (centres undefined) | i | i | i | 6.3µM | 4µM
O=C(c1ccc2c(=O)n(Cc3ccc4c(c3)OCO4)c(=S)[nH]c2c1)N1CCCCC1 | i | i | i | i | ?
CNC(=O)/C(C#N)=c1\s/c(=C/C(=O)OC)c(=O)n1-c1ccccc1 | i | i | i | i | ?
COc1ccc(C(=O)O/N=C(\N)c2ccc(OC)c(OC)c2)c(OC)c1 | nt | nt | nt | i | i
CCOc1cc(C)c(C(C)C)cc1S(=O)(=O)NCc1ccccn1 | i | i | i | i | 10µM
Cc1ccccc1C(=O)Oc1cccc2c(O)cccc12 | nt | nt | nt | ? | i
O=C(COC(=O)c1ccc(O)cc1O)Nc1ccc(Cl)cn1 | nt | nt | nt | i | i
O=c1oc2ccccc2nc1/C=C(O)/C=C\c1ccccc1 | ? | i | 28µM | i | ?
CCCc1cc(-c2n[nH]c(=S)n2CC(C)C)cs1 | i | i | i | 11µM | 3.5µM
Oc1ccc(F)c2cccnc12 | i | i | i | 4.47µM | 2.82µM
O=C(NCCC(=O)N1CCCC1)c1ccccc1Cl | nt | nt | nt | i | i
SMILES | Tau fibril FP | Tau fluor cs | Tau ThT inhib | VP16 counter | RORg inh
Clc1cc2cccnc2c2ccccc12 | i | i | i | i | i
COCCCNC(=S)Nc1cc(C)c(C)cc1C | i | i | i | 35µM | 7.1µM
Cc1csc(NC(=O)/C=C/c2ccc(C)o2)n1 | i | i | ? | i | 4.5µM
Cc1ccc(CNCCC2=CCCCC2)cc1 | i | i | i | i | i
Nn1cnnc1N/N=C/c1ccc(Cl)c([N+](=O)[O-])c1 | ? | i | 25µM | ? | ?
COc1ccc(CNC(=O)Nc2cc(C)cc(C)c2)cc1 | i | i | i | i | i
C#CCN(Cc1ccco1)C(=O)c1cc(COc2ccc(F)cc2Cl)on1 | i[2.34 µM] | i | 12.6µM | i | i
Cc1oc(-c2ccc(C(=O)Nc3cccc(C(F)(F)F)c3)cc2)nc1CSc1ccccc1 | 14µM | ? | i | nt | nt
COc1ccccc1NS(=O)(=O)c1cccc(-n2c(O)c(C=Nc3ccccc3C(=O)O)c3ccccc3c2=O)c1 | i | ? | 15.8µM | i | i
Brc1ccc(N=Nc2ccc3ccccc3n2)cc1 | i | i | 1.1µM | 0.45µM | 0.11µM
